Compound activity: PubChem, several laboratories
In the library only some 32% were active in any assay of this set; here they are far more common.
PostGolgi ctrl: yeast control strain growth, post-Golgi counter-screen; efflux-deficient yeast background strain, growth absorbance A615, 16 h; actives 5% (n = 98,000); inhibition, % at 10 µM; AID 738
CYP2C19 inh: human CYP2C19 inhibition; actives 21% (n = 96,000); CYP2C19 Supersomes, luciferin-H EGE luminescence, 30 min; inhibition, % at 5 µM; P33261;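 active = CYP2C19 inhibition above a set limit at 5 µM in the primary screen, cut at about 50% in these data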;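 also: plate controls were negative control wells for no effect and 2.5 mM tranylcypromine positive control for full effect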
Target sequence (P33261 whole entry, looked up): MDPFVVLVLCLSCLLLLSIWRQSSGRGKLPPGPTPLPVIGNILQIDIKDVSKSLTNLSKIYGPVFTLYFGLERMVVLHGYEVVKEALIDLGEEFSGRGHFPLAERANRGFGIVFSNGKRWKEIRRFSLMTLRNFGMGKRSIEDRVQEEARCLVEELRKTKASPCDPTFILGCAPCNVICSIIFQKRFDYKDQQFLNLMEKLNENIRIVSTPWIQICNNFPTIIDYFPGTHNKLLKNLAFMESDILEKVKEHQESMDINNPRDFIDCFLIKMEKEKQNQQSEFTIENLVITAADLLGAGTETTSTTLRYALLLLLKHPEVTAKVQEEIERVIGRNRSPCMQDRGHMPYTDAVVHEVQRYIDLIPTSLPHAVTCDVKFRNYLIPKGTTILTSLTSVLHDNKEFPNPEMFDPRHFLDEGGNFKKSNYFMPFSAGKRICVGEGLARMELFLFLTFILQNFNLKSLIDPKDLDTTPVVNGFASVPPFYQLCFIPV
CYP2C9 inhib: inhibitors of human CYP2C9; CYP2C9 Supersomes, luciferin-H conversion, luminescence; inhibition, % at 5 µM; actives 20% (n = 96,000); AID 777;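 active = blocking of liver enzyme CYP2C9 beyond about 50% at 5 µM, limit read from the data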
CYP2C9 activ: CYP2C9 (human) activation | actives 1.4% (n = 96,000) | recombinant CYP2C9, luciferin-H conversion, luminescence; hits give high values; factor 1 = untreated enzyme, 0 = blocked | activation factor at 5 µM | P11712;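 active = activation factor of 2 or more for CYP2C9 at a 5 µM dose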;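 also: 0 = sulfaphenazole-blocked wells and 1 = vehicle-only wells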
CYP2C19 act: activators of human cytochrome P450 2C19 | P33261 | recombinant CYP2C19, luciferin-H EGE luminescence; hits give high values; 0 = fully inhibited enzyme, 1 = untreated enzyme | activation factor at 5 µM | 96,000 tested, under 10 active | AID 1025;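 active = activation factor of at least 2 at 5 µM in the primary screen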;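 also: 0 = wells with 2.5 mM tranylcypromine and 1 = vehicle-only wells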
PostGolgi yeast: growth inhibition of a yeast mutant, post-Golgi transport screen; post-Golgi transport phenotypic cell assay; inhibition, % at 10 µM; actives 0.9% (n = 98,000); AID 739;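 also: yeast cells grown in 1536-well plates; yeast grown about 18 h at 30C before absorbance read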
* = called active by the depositor; . = not tested or not shown. Rule as the data show it, unless noted: active = inhibition above about 30%; inactive = the rest.

SMILES	PostGolgi ctrl	CYP2C19 inh	CYP2C9 inhib	CYP2C9 activ	CYP2C19 act	PostGolgi yeast
COc1cc(C2CC(C(F)(F)F)n3ncc(C(=O)O)c3N2)cc(OC)c1OC (stereo not drawn)	7	9	-1	1	0.9	6
Cc1ccc(S(=O)(=O)N(Cc2ccccc2)Cc2ccco2)cc1	10	83*	90*	0.1	0.2	-2
Cc1c(C)[n+](=O)c(-c2cccs2)c(C)n1[O-]	-6	.	.	.	.	4
CCCn1nnnc1SCC(=O)NCc1ccc(OC)cc1	0	20	-14	1.1	0.8	-6
O=C(Nc1ccc(F)cc1F)NC1CC(=O)N(Cc2ccccc2)C1 (stereo not drawn)	5	.	.	.	.	4
COc1ccc2[nH]c(=O)c(CN(C(=O)c3ccccn3)C3CCCCC3)cc2c1	6	0	63*	0.4	1	12
CCN(CC)S(=O)(=O)c1ccc(Cl)c(OC)c1	12	89*	-140	2.4*	0.1	0
CCCNC(=O)NC(=O)CSc1nc2ccccc2n1CC(C)C	0	88*	53*	0.5	0.1	2
Cc1cc2c(cc1C)CSC(c1c(O)ccc3ccccc13)SC2	100*	81*	99*	0	0.2	103*
CN1C(=O)OC2(C)CCc3ccccc3C12C (stereo not drawn)	2	22	12	0.9	0.8	-2
O=C1CC(C(=O)N2CCOCC2)C2(CCCC2)O1 (stereo not drawn)	0	11	4	1	0.9	7
Cc1ccc(NC(=O)CN2CCCCCC2)c(Br)c1	12	80*	14	0.9	0.2	1
CC(C)(C)n1nc2c(c1NC(=O)c1cccc(C(F)(F)F)c1)CS(=O)C2 (stereo not drawn)	10	24	11	0.9	0.8	5
C=C(C)Cn1c(CCCNC(=O)CCC)nc2ccccc21	4	8	-77	1.8	0.9	-14
COc1ccc(NC(=O)CN2CCCN(S(=O)(=O)c3ccc(F)cc3)CC2)cc1	1	89*	53*	0.5	0.1	-14
COC(=O)c1c(NC(=O)C2CC=CCC2C(=O)O)sc(C(N)=O)c1C (stereo not drawn)	-9	2	29	0.7	1	3
CC(=O)OC(C(=O)NC1CCCCC1)c1cccc(C)c1 (stereo not drawn)	7	47	-24	1.2	0.5	-6
CCOC(=O)C1=C(C)NC2=C(C(=O)CC(c3ccc(OC)c(OC)c3)C2)C1c1ccc(C)o1 (stereo not drawn)	2	19	59*	0.4	0.8	13
COc1ccc(NC(=O)N(CCc2ccccc2)Cc2cc3c(C)cc(C)cc3[nH]c2=O)cc1	7	39	32	0.7	0.6	-4
COc1ccc(-n2c(SCc3ccc(C#N)cc3)nnc2-c2ccccn2)cc1	13	13	-4	1	0.9	-3
O=C(NC(Nc1ncc(S(=O)(=O)c2ccc([N+](=O)[O-])cc2)s1)(C(F)(F)F)C(F)(F)F)c1ccc(Cl)cc1	-1	12	88*	0.1	0.9	18
COc1ccccc1OCC(=O)Nc1ccc(S(=O)(=O)NC(C)=O)cc1	9	-11	22	0.8	1.1	3
Cc1cc(=O)[nH]c(S/C=C/c2ccccc2)n1	24	17	36	0.6	0.8	-4
Cc1cc(C)nc(SCCc2ccncc2)n1	0	73*	40	0.6	0.3	-3
CCOC(=O)c1[nH]c(C)c(CN(CCc2ccccc2)S(C)(=O)=O)c1C	13	31	56*	0.4	0.7	-5
SMILES	PostGolgi ctrl	CYP2C19 inh	CYP2C9 inhib	CYP2C9 activ	CYP2C19 act	PostGolgi yeast
CCOc1ccc(Cl)cc1S(=O)(=O)N1CCCC1	7	53*	-117	2.2*	0.5	2
CC(OC(=O)CCCc1nc2ccccc2s1)C(N)=O (stereo not drawn)	-9	16	-18	1.2	0.8	-9
COc1ccccc1C(CC(N)=O)c1ccco1 (stereo not drawn)	0	-14	-44	1.4	1.1	-4
O=C(CSc1nnc2c3ccccc3c3ccccc3c2n1)Nc1ccccc1	45*	30	37	0.6	0.7	-9
COc1cc(C2CC(=O)c3cnc(N4CCN(Cc5ccccc5)CC4)nc3C2)cc(OC)c1OC (stereo not drawn)	0	84*	97*	0	0.2	-5
Cc1cccc(NC(=O)CN2C(=O)NC(C)(c3ccc4c(c3)OCO4)C2=O)c1 (stereo not drawn)	-4	27	67*	0.3	0.7	26
CCSc1nnc(NC(=O)C2CCCCC2)s1	15	37	27	0.7	0.6	-1
CCOc1cc(C=O)ccc1OCCSc1ccc(Cl)cc1	9	28	81*	0.2	0.7	13
O=C(NCCCNC(=O)c1ccccn1)c1ccccn1	35*	-10	-5	1.1	1.1	-11
O=C(CCc1ccc(S(=O)(=O)NCCc2ccccc2)cc1)N1CCN(Cc2ccc3c(c2)OCO3)CC1	26	53*	43	0.6	0.5	-2
COc1ccccc1-c1nnc(SCC(=O)Nc2c(Cl)cccc2Cl)o1	-8	85*	74*	0.3	0.2	-1
Cc1cc(NC(=O)Cn2nc3c(cc2=O)CCCC3)ccc1Br	19	88*	39	0.6	0.1	-3
Cc1ccccc1C(=O)N1CCN(c2ccc(NC(=O)CSc3ccc(Cl)cc3)cc2)CC1	53*	27	45	0.6	0.7	79*
COC(=O)Cn1c(=NC(=O)CSC(C)=O)sc2ccccc21	4	-5	50	0.5	1.1	3
CCOC(=O)N1CCN(C(=O)CN(Cc2ccc(Cl)cc2)S(=O)(=O)c2ccccc2)CC1	12	41	27	0.7	0.6	-3
CCn1c(SCC(=O)Nc2ccc3c(c2)OCCO3)nnc1-c1ccco1	5	15	21	0.8	0.8	1
CC(C)(C)NC(NC(=O)Cc1ccccc1)C(Cl)(Cl)Cl (stereo not drawn)	12	70*	5	0.9	0.3	-2
O=C(NNC1=C(C(=O)C(F)(F)F)CCC1)c1ccccc1Cl	1	-10	96*	0	1.1	0
N#Cc1nc(-c2ccco2)oc1N1CCN(Cc2ccccc2)CC1	5	35	24	0.8	0.7	2
O=C(CSc1nnc(Cn2c(=O)sc3ccccc32)n1-c1ccccc1)Nc1nccs1	13	11	68*	0.3	0.9	15
CCCC1(CCC)NC(=O)N(CC(=O)N2CCN(C(=O)c3ccco3)CC2)C1=O	9	-12	20	0.8	1.1	12
CC1(C)Cc2c(C#N)c(SCCOc3ccccc3)nc(N3CCOCC3)c2CO1	7	89*	99*	0	0.1	7
OC(Cc1nc2ccccc2[nH]1)c1ccccc1Cl (stereo not drawn)	1	49	15	0.8	0.5	-6
N#CC1=C(N)Oc2n[nH]c(-c3ccc(F)cc3)c2C1c1cccnc1 (stereo not drawn)	2	70*	55*	0.5	0.3	6
COc1cccc(C(=O)N(Cc2cc3cc(C)ccc3[nH]c2=O)C(C)C)c1	3	11	-13	1.1	0.9	0
